# Experimental data taken from ChEMBL document CHEMBL3988442, “University of Dundee, Small-Polar-MMV Screening Library” (2021).
# Among all 53,000 compounds or so, about 900 (1.7%) showed an effect of 50% or more. The entries come from a sample that favours strong results as a whole.
# System: Mycobacterium tuberculosis
# Experiment: Cornell - Phenotypic assay to identify agents that inhibit growth of Mycobacterium tuberculosis
# Format: functional
# Parameters: scale not given: direction of the effect not stated beside the values
# Conditions: 10 mM as filed; unlikely as a test dose
row,SMILES,Percent Effect
1,O=C(Cc1csc(-c2ccoc2)n1)NCCC(=O)N1CCCCC1,-18.79%
2,O=C(c1cc(C2CC2)[nH]n1)N1CCN(Cc2ccc(Cl)cc2)CC1,-11.68%
3,CC(=O)N1CCN(c2cc(CCNC(=O)C(C)C)nc(C3CC3)n2)CC1,-12.23%
4,O=C(NCC1CCOC1)c1csc(-c2ccc(Cl)cc2)n1 (stereo unspecified),25.26%
5,CN1CCCC(c2nnc3n2CCN(S(=O)(=O)c2ccccc2Cl)C3)C1 (stereo unspecified),2.1%
6,COc1cccc(N2CCN(Cc3cccc(CCN)c3)CC2=O)c1,56.89%
7,O=C(O)[C@@H]1CN(C(=O)CCCc2ccc(F)cc2)C[C@H]1C1CC1,-11.2%
8,COc1ccc(NC(=O)Cn2nc(C)c(C)cc2=O)cc1,-2.402%
9,CC(C(=O)N1CCOCC1)N1CCN(Cc2nccn2C)CC1 (stereo unspecified),-9.72%
10,Cc1cn2c(n1)CCC(NC(=O)c1oc(Br)cc1C)C2 (stereo unspecified),-43.16%
11,Cc1cccc(SC2CCN(C(=O)CCCS(N)(=O)=O)CC2)c1,37.58%
12,Cc1nn(CC(=O)N2CCN(c3ccncc3)CC2)c(C)c1Cl,1.786%
13,O=C1NCCCc2[nH]c(Cc3cccc(Cl)c3)nc21,-7.355%
14,CCOC(=O)CN1CC(c2nc(-c3ccsc3)no2)C1.O=C(O)C(=O)O,51.67%
15,Cc1ccc(CC2CCCN2CC(=O)NCc2cccnc2)cc1 (stereo unspecified),13.39%
16,Cc1cc2nc(C(C)C)cc(N3CCC(N(C)C)C3)n2n1 (stereo unspecified),32.15%
17,O=C(c1cc(C2CC2)[nH]n1)N1CCN(Cc2ccncc2)CC1,8.467%
18,COC(=O)Cn1c(=O)nc2n1C(=O)N(c1ccc(F)cc1)C2,8.177%
19,Cn1ccc2cc(C(=O)NC3CCOC(C)(C)C3)ccc21 (stereo unspecified),38.28%

row,SMILES,Percent Effect
1,COc1ncccc1CN1Cc2nccn2CC(CN2CCCC2)C1 (stereo unspecified),6.883%
2,COc1ccc2[nH]c(CNc3cc(C4CCNCC4)nc(C)n3)cc2c1,70.58%
3,CN(C(=O)Cn1nc(-c2ccccc2F)ccc1=O)C1CCS(=O)(=O)C1 (stereo unspecified),18.26%
4,CSCc1cccc(NC(=O)N2CCC(N3CC=CC3)C2)c1 (stereo unspecified),-39.08%
5,COCc1nnc(C(=O)N2CCCC(O)C2)o1 (stereo unspecified),-16.94%
6,Cc1cc(=O)[nH]c(-n2nc(-c3ccccc3)cc2N)n1,94.92%
7,COc1ccc(NC(=O)C(c2ccc(OC)cc2)N2CCOCC2)cc1 (stereo unspecified),-0.3618%
8,COCCOc1ccc(Cl)c(C(=O)N2CCN(CCO)CC2)n1,-16.9%
9,O=C(O)C1CN(c2cccc(F)c2)CCO1 (stereo unspecified),-11.48%
10,CCCc1nnc(N2CCN(c3ccccc3F)CC2)o1,-12.77%
11,CCOC(=O)c1n[nH]cc1-c1cncn1CCCn1nc(C)cc1C.Cl,25.38%
12,O=C(NCC1CC1)C1CCC2(CCN(C(=O)c3ccoc3)CC2)O1 (stereo unspecified),-8.481%
13,CN(CCc1nccs1)C(=O)C1(C#N)CCCCC1,25.08%
14,O=C(CN1CCOCC1)Nc1ccc(C(F)(F)F)cc1Cl,-3.484%
15,Cn1nccc1-c1ccc2nc(C3CCN(CC4CC4)CC3)nn2c1.O=C(O)C(F)(F)F.O=C(O)C(F)(F)F,-10.01%
16,Cc1nc(C)n(CC2CCCN(Cc3ccc4c(c3)OCCO4)C2)n1 (stereo unspecified),7.597%
17,COc1cccc2cc(CNCc3ccnc(N4CCCCC4)c3)oc12,60.34%
18,Cc1cc(NC2CCCN(Cc3ccc(F)cc3)C2)n2nc(C)cc2n1 (stereo unspecified),55.74%
19,CCC(=O)Nc1ccc(F)c(S(=O)(=O)NC(C)(C)C)c1,-2.357%

row,SMILES,Percent Effect
1,Cc1cc(NS(=O)(=O)c2ccc(Cl)s2)ccc1-n1cccc1C(=O)O,25.94%
2,CNc1ncc(CN(C)C(=O)c2c[nH]nc2-c2cccc(F)c2)cn1,11.75%
3,Cn1ncc2c(N3CCCN(C(=O)c4ccsc4)CC3)ncnc21,16.86%
4,CC(C)c1nn(C)c(N(C)C)c1CNCc1ccnn1C,65.83%
5,COC(=O)Cc1cn2cc(C(F)(F)F)ccc2n1,-22.96%
6,CCc1nnc2n1CCN(C(=O)CN(C)C1CC1)C2,-12.51%
7,Cc1ccc(-c2noc(C3CCN3C(=O)c3ccc(=O)[nH]n3)n2)s1 (stereo unspecified),58.13%
8,Cc1ccc(Oc2cc(CN)ccn2)cc1C.Cl,-26.7%
9,COc1cccc(C(=O)Nc2n[nH]c(C3CCCO3)n2)c1 (stereo unspecified),12.47%
10,O=C(c1csc(-c2cnccn2)n1)N1CCCC1Cn1cccn1 (stereo unspecified),-12.16%
11,CC(C)C(=O)N1CCC(NCc2c(C(C)C)nn(C)c2N(C)C)CC1,31.79%
12,CC(C)c1noc(CN2CCN(C(=O)c3cc(Cl)ccc3F)CC2)n1,34.44%
13,N#Cc1cccnc1OC1CCN(C(=O)c2cc(C3CC3)on2)CC1,39.39%
14,COC(=O)c1ccc(N2CCC(C(O)c3ccccc3)CC2)nn1 (stereo unspecified),106%
15,Cc1cccc(C2CCCCCN2Cc2cn(C)nc2C)c1 (stereo unspecified),15.03%
16,Cc1cnn(CC(C)NCc2nc(-c3ccoc3)no2)c1 (stereo unspecified),-18.82%
17,Cl.Nc1cccnc1N1CCCCCC1,72.92%
18,Cc1noc(C)c1CN(C)Cc1csc(-c2ccc(F)cc2)n1,39.26%
